In the supplement of paper PMC11732987, “Enantioselective OTUD7B fragment discovery through chemoproteomics screening and high-throughput optimisation” (Communications Chemistry, 2025):

Assays:
Assay in all cases: log2 ratio of Biotin-Ahx-Ub-VS probe labelling (fragment/DMSO); higher = less target engagement (more negative = stronger competition), active = hit call of the paper (q ≤ 0.05, log2 ratio ≤ -1)
Settings in all cases: compound concentration: 200 uM; treatment time: 3 h
USP34 = USP34 (UniProt Q70CQ2)
Summary of the method: (§1)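 Each value is an average log2 ratio of fragment to vehicle, tested by unpaired t-test. The underlying Spectronaut label-free quantities were global-median-normalised, and only proteins with ≥2 unique peptides were included. Triplicate HEK293T lysate samples (495 µg) were exposed to fragment at 200 µM or vehicle for 3 h, then to Biotin-Ahx-Ub-VS at 0.5 µM final for 1 h, before NeutrAvidin enrichment of labelled DUBs, LysC and trypsin digestion, and diaPASEF LC-MS/MS.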

USP36 = target: T1, USP36 (UniProt Q9P275)
T1 sequence (whole entry): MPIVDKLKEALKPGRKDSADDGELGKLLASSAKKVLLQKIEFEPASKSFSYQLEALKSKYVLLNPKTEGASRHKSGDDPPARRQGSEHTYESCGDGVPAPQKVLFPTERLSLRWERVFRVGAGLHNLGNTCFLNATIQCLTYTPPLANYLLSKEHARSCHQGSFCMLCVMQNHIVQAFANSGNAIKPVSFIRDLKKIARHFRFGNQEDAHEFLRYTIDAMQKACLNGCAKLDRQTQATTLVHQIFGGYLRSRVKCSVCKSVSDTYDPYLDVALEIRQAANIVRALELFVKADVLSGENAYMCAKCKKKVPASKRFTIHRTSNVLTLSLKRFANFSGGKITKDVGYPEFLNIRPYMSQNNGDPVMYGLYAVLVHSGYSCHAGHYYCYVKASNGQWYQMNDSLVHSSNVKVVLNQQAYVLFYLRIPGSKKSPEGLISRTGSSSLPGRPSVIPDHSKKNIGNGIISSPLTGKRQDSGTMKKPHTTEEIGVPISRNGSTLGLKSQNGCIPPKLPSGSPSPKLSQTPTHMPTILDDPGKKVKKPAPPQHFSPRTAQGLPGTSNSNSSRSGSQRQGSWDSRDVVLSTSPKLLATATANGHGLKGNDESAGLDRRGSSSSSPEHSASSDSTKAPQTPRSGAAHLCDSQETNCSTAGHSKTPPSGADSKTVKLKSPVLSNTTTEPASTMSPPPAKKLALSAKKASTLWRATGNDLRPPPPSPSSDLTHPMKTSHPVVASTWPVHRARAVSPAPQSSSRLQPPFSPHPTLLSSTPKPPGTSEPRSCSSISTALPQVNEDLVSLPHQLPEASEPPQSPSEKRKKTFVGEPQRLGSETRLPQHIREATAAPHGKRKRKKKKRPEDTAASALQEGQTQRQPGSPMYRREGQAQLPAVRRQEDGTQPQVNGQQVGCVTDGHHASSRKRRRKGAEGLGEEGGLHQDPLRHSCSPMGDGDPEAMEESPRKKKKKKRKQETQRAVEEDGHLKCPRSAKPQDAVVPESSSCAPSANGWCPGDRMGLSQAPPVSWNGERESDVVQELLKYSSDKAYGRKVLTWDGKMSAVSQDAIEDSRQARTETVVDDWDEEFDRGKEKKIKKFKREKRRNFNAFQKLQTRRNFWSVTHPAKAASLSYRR
Summary of the method: as §1

USP38 = target: T2, USP38 (UniProt Q8NB14)
T2 sequence (whole entry): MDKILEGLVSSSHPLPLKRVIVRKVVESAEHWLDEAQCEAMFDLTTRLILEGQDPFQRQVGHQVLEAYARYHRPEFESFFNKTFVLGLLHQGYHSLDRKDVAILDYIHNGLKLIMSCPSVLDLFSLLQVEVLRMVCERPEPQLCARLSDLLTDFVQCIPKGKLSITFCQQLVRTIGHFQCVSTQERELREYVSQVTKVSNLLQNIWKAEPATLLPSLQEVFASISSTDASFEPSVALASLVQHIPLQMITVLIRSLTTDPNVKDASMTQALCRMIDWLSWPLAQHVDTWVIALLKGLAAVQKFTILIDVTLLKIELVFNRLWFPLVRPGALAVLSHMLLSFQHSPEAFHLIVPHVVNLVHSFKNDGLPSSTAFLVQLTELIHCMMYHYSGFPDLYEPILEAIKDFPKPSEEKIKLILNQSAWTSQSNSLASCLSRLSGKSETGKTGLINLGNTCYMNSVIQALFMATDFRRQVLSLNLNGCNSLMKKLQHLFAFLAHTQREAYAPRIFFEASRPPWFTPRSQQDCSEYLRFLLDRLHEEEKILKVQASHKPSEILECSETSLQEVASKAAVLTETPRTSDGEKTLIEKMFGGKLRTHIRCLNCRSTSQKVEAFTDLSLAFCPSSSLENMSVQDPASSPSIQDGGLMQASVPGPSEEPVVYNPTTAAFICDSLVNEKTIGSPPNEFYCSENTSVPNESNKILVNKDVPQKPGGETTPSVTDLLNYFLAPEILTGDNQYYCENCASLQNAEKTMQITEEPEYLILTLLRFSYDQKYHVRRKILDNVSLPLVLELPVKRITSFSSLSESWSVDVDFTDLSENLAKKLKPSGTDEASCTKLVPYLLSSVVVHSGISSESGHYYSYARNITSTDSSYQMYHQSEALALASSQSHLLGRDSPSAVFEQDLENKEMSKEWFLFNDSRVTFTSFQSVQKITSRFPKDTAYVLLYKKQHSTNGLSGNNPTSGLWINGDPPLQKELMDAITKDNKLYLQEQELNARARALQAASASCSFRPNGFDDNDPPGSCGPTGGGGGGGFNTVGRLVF
Summary of the method: as §1

USP39 = target: T3, USP39 (UniProt Q53GS9)
T3 sequence (whole entry): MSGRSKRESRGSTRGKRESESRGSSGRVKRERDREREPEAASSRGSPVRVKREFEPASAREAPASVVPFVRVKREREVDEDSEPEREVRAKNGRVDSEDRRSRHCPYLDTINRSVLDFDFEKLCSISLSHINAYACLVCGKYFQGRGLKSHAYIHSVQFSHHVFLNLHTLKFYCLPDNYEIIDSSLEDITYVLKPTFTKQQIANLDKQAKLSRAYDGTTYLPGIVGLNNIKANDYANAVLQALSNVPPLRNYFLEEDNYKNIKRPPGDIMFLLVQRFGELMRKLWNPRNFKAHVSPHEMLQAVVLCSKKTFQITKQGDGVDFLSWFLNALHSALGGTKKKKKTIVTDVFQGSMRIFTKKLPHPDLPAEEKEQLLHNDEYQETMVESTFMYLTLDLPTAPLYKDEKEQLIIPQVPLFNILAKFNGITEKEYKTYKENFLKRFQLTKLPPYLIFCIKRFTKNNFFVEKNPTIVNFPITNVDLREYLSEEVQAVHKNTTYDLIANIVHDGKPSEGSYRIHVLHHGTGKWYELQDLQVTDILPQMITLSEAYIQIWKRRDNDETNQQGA
Summary of the method: as §1

USP4 = target: T4, USP4 (UniProt Q13107)
T4 sequence (whole entry): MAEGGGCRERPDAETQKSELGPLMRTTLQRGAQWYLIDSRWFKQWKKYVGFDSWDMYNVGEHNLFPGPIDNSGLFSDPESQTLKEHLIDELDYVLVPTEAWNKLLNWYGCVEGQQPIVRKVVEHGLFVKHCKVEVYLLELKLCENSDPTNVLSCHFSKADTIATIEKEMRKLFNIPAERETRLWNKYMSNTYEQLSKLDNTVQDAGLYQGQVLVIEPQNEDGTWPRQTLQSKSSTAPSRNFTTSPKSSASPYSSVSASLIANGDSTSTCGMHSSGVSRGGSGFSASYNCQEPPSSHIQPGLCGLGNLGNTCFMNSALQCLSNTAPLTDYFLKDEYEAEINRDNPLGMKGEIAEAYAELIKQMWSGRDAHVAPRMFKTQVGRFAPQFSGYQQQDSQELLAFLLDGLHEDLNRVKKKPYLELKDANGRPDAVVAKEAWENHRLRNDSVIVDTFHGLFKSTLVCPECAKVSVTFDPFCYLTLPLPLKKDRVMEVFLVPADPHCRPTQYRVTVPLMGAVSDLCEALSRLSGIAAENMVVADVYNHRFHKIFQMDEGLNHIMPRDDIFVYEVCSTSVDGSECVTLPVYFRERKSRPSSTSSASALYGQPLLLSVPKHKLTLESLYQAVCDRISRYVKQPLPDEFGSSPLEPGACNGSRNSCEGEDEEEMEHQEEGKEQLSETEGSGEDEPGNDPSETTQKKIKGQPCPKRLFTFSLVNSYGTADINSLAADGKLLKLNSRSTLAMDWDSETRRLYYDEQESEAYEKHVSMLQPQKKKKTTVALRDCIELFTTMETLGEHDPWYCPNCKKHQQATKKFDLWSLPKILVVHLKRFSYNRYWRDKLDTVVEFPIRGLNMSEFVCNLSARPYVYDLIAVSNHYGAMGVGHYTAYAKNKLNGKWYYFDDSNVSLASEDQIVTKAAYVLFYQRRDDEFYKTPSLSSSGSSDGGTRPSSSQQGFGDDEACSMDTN
Summary of the method: as §1

Measured: log2 ratio of Biotin-Ahx-Ub-VS probe labelling

Chain of USP34 (Q70CQ2 whole entry, the tested form may be a part): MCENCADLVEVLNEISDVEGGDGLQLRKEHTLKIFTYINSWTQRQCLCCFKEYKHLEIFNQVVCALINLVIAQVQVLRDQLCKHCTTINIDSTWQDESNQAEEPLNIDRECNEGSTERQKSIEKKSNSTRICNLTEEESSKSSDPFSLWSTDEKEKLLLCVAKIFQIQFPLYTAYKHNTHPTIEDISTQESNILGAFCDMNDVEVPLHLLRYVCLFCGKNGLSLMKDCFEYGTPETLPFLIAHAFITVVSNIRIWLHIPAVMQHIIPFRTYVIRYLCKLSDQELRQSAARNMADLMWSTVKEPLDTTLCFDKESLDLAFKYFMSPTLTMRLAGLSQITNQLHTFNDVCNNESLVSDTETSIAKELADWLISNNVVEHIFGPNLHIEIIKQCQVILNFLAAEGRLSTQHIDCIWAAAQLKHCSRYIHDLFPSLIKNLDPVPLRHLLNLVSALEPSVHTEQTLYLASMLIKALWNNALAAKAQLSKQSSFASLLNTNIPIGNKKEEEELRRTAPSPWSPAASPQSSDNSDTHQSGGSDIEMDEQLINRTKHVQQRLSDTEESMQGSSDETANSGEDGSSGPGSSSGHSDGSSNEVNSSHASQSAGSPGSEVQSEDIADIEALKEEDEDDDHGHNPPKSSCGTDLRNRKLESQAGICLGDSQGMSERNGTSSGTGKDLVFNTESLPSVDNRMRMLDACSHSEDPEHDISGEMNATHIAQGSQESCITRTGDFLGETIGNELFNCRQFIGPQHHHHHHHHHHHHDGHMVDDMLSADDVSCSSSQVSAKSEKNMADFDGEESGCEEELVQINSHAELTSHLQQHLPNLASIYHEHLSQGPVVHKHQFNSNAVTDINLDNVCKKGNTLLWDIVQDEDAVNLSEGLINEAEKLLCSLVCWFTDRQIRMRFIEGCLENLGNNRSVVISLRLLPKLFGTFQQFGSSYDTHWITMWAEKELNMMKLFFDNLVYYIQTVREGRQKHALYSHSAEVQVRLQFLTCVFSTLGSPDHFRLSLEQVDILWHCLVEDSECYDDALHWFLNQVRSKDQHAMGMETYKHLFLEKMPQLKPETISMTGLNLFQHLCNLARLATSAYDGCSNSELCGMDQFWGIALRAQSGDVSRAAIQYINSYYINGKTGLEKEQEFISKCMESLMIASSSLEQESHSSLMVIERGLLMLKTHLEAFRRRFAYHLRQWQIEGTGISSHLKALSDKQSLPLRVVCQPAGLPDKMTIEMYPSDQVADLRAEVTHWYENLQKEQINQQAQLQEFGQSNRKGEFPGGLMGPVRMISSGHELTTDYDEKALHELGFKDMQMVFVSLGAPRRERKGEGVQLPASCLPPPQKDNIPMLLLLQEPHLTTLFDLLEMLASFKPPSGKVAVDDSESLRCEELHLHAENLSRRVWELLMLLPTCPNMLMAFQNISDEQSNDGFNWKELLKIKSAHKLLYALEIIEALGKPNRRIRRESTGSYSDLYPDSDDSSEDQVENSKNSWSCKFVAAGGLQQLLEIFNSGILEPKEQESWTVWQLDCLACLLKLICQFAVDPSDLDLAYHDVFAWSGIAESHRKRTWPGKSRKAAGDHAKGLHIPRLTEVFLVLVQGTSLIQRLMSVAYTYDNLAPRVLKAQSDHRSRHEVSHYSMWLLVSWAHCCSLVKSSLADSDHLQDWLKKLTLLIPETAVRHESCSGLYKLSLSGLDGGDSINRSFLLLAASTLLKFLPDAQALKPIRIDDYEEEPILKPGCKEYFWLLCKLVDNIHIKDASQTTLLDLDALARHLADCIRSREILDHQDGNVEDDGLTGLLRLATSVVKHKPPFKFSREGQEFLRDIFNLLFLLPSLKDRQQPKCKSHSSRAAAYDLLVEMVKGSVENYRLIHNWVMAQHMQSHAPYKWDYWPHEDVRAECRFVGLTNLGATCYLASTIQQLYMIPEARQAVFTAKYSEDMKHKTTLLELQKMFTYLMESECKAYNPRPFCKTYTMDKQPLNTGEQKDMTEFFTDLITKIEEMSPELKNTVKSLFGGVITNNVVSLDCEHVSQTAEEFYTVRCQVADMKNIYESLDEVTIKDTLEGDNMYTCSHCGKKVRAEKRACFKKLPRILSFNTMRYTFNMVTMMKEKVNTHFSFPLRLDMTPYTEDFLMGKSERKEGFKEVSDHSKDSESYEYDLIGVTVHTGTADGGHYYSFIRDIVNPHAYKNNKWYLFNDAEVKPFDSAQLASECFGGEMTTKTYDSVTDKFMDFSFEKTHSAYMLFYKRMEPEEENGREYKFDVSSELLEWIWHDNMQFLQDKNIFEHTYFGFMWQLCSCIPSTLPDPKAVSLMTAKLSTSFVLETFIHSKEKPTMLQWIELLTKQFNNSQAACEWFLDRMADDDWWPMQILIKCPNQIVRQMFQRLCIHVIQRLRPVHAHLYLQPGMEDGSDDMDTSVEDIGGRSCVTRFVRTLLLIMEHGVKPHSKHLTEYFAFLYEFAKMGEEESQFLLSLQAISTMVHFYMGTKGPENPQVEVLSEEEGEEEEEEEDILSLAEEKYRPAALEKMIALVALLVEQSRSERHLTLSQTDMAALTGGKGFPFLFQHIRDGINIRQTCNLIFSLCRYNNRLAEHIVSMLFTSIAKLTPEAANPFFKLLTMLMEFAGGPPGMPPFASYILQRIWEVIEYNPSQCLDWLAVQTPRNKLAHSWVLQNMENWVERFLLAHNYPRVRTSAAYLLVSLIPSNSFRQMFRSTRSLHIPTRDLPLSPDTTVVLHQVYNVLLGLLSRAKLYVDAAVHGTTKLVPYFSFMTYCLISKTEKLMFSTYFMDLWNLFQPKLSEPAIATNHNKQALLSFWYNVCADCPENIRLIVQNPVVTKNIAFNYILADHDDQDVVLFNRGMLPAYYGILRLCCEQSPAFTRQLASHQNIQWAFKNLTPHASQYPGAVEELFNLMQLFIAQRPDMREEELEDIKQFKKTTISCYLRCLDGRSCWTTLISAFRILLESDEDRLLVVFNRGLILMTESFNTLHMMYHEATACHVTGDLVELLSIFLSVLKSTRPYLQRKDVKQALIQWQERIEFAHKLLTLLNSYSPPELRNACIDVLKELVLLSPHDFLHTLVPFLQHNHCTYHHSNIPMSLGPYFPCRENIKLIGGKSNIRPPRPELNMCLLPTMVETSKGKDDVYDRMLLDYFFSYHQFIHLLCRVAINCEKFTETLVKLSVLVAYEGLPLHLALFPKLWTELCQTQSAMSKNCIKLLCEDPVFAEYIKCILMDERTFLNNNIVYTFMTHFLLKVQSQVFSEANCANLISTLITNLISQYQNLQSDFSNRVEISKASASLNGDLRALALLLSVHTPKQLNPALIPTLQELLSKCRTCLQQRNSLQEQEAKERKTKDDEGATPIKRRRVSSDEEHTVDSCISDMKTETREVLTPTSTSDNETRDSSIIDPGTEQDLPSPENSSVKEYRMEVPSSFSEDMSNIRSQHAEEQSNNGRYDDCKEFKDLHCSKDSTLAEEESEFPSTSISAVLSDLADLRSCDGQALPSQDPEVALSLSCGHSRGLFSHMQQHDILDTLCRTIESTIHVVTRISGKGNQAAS

O=C(CCl)NCc1noc(C2CC2)n1
inactive: USP34 -0.18 | USP36 -0.144 | USP38 -0.0158 | USP39 0.182 | USP4 0.00316
